Residue numbers refer to the chain shown, from its start.

Holding throughout (assay): PBM; 200 nM protein, PBS
What all share (settings): dsDNA, one strand shown

In test [1] the target is T1, NKX2-4 (Homo sapiens, UniProt Q9H2Z4 175-261, P217L).
T1 sequence: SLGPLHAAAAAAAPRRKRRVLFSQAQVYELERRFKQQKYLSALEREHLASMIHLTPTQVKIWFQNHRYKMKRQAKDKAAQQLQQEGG

The target of test [2] is T2, NKX2-4 (Homo sapiens, UniProt Q9H2Z4 175-261, T231S).
T2 sequence: T1 sequence with L43P, T57S

The target in test [3] is T3, NKX2-4 (Homo sapiens, UniProt Q9H2Z4 175-261).
T3 sequence: T1 sequence with L43P

The target of test [4] is T4, NKX2-4 (Homo sapiens, UniProt Q9H2Z4 175-261, R246Q).
T4 sequence: T1 sequence with L43P, R72Q

For the next test, the target named is NKX3-2 (Homo sapiens, UniProt P78367 192-278, P234S).
Another test concerns the target T5, VENTX (Homo sapiens, UniProt O95231 78-163, R121Q).
T5 sequence: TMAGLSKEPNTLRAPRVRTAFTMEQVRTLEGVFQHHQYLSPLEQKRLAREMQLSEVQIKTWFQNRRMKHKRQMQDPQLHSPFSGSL

Test [5] addresses T6, NKX2-6 (Homo sapiens, UniProt A6NCS4 118-204, R150C).
T6 sequence: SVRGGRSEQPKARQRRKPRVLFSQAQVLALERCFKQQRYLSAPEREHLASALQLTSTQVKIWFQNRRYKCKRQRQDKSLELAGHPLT

For test [6], the target named is T7, NKX2-6 (Homo sapiens, UniProt A6NCS4 118-204).
T7 sequence: T6 sequence with C33R

Test [7] has as its target T8, NKX2-6 (Homo sapiens, UniProt A6NCS4 118-204, F151L).
T8 sequence: T6 sequence with C33R, F34L

The target in the next test is ALX1 (Homo sapiens, UniProt Q15699 118-204).
ALX1, sequence (Q15699 118-204): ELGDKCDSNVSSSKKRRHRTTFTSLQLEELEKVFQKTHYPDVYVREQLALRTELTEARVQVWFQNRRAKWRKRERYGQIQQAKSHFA

NKX3-2, sequence (P78367 192-278 P234S): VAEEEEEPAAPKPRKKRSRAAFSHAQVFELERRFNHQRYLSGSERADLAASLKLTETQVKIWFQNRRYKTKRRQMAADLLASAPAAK

For the sequence CGTTTGGC, the binding signal with NKX2-4 [1] is 9.62 upbm affinity estimate (log intensity, higher = more binding, comparable within an allelic series); with NKX2-4 [2] it was 9.4 upbm affinity estimate (log intensity, higher = more binding, comparable within an allelic series); in the test with NKX2-4 [3] it was 9.47 upbm affinity estimate (log intensity, higher = more binding, comparable within an allelic series); in the test with NKX2-4 [4] it was 9.6 upbm affinity estimate (log intensity, higher = more binding, comparable within an allelic series).

On to ACCTGCAG, for which the binding signal with NKX2-4 [1] is 9.74 upbm affinity estimate (log intensity, higher = more binding, comparable within an allelic series); in the test with NKX2-4 [2], 9.82 upbm affinity estimate (log intensity, higher = more binding, comparable within an allelic series); in the test with NKX2-4 [3], 9.68 upbm affinity estimate (log intensity, higher = more binding, comparable within an allelic series); in the test with NKX2-4 [4] it was 9.76 upbm affinity estimate (log intensity, higher = more binding, comparable within an allelic series).

For the sequence ATCCACTC, the binding signal with NKX2-4 [1] is 12.4 upbm affinity estimate (log intensity, higher = more binding, comparable within an allelic series); with NKX3-2 it was 12.5 upbm affinity estimate (log intensity, higher = more binding, comparable within an allelic series).

With GCCCTTAA, the binding signal was 12 upbm affinity estimate (log intensity, higher = more binding, comparable within an allelic series) in the test with NKX2-4 [1]; 12.3 upbm affinity estimate (log intensity, higher = more binding, comparable within an allelic series) in the test with NKX2-4 [2]; 12 upbm affinity estimate (log intensity, higher = more binding, comparable within an allelic series) with NKX2-4 [3]; 12.2 upbm affinity estimate (log intensity, higher = more binding, comparable within an allelic series) with NKX2-4 [4].

With ACTCGTTA, in the test with VENTX, the binding signal was 9.91 upbm affinity estimate (log intensity, higher = more binding, comparable within an allelic series).

As for AGTGGTTC, the binding signal with NKX2-4 [1] is 11.8 upbm affinity estimate (log intensity, higher = more binding, comparable within an allelic series); with NKX2-4 [2] it was 12 upbm affinity estimate (log intensity, higher = more binding, comparable within an allelic series); with NKX2-4 [3], 11.8 upbm affinity estimate (log intensity, higher = more binding, comparable within an allelic series); with NKX2-4 [4], 12.1 upbm affinity estimate (log intensity, higher = more binding, comparable within an allelic series).

Consider AAGTGGAA, for which the binding signal with NKX2-4 [1] is 12.4 upbm affinity estimate (log intensity, higher = more binding, comparable within an allelic series); in the test with NKX2-6 [5], 11.6 upbm affinity estimate (log intensity, higher = more binding, comparable within an allelic series); with NKX2-6 [6], 13.3 upbm affinity estimate (log intensity, higher = more binding, comparable within an allelic series); in the test with NKX2-4 [4], 12.9 upbm affinity estimate (log intensity, higher = more binding, comparable within an allelic series); with NKX2-6 [7], 10.6 upbm affinity estimate (log intensity, higher = more binding, comparable within an allelic series).

For ACTCTTAA, the binding signal with NKX2-4 [1] was 12.4 upbm affinity estimate (log intensity, higher = more binding, comparable within an allelic series); with ALX1, 8.51 upbm affinity estimate (log intensity, higher = more binding, comparable within an allelic series).

With ACTATAAG, the binding signal with NKX2-4 [1] is 11.5 upbm affinity estimate (log intensity, higher = more binding, comparable within an allelic series); with NKX2-4 [3], 11.4 upbm affinity estimate (log intensity, higher = more binding, comparable within an allelic series); in the test with NKX2-4 [4] it was 11.8 upbm affinity estimate (log intensity, higher = more binding, comparable within an allelic series).

In the case of CCCCGCCG, the binding signal with NKX2-4 [1] is 9.51 upbm affinity estimate (log intensity, higher = more binding, comparable within an allelic series); with NKX2-4 [2], 9.45 upbm affinity estimate (log intensity, higher = more binding, comparable within an allelic series); in the test with NKX2-4 [3] it was 9.54 upbm affinity estimate (log intensity, higher = more binding, comparable within an allelic series); with NKX2-4 [4] it was 9.57 upbm affinity estimate (log intensity, higher = more binding, comparable within an allelic series).

On to CAGGCATG, for which the binding signal was 9.76 upbm affinity estimate (log intensity, higher = more binding, comparable within an allelic series) with NKX2-4 [1]; 9.76 upbm affinity estimate (log intensity, higher = more binding, comparable within an allelic series) in the test with NKX2-4 [2]; 9.66 upbm affinity estimate (log intensity, higher = more binding, comparable within an allelic series) with NKX2-4 [3]; 9.82 upbm affinity estimate (log intensity, higher = more binding, comparable within an allelic series) with NKX2-4 [4].

Consider ACCAACGG, for which the binding signal was 9.32 upbm affinity estimate (log intensity, higher = more binding, comparable within an allelic series) with NKX2-4 [1]; 9.25 upbm affinity estimate (log intensity, higher = more binding, comparable within an allelic series) with NKX2-4 [2]; 9.28 upbm affinity estimate (log intensity, higher = more binding, comparable within an allelic series) in the test with NKX2-4 [3]; 9.29 upbm affinity estimate (log intensity, higher = more binding, comparable within an allelic series) in the test with NKX2-4 [4].

For the sequence GCGGCGAC, the binding signal in the test with NKX2-4 [1] is 9.68 upbm affinity estimate (log intensity, higher = more binding, comparable within an allelic series); in the test with NKX2-4 [2], 9.58 upbm affinity estimate (log intensity, higher = more binding, comparable within an allelic series); with NKX2-4 [3] it was 9.61 upbm affinity estimate (log intensity, higher = more binding, comparable within an allelic series); in the test with NKX2-4 [4] it was 9.79 upbm affinity estimate (log intensity, higher = more binding, comparable within an allelic series).

For the origin of these results see paper PMC11006913.
